Experimental data taken from ChEMBL document CHEMBL5606460, “ASAP - DENV-2 NS2B-NS3 protease fluorescence single point” (2024).
Screen size: about 2,000 compounds; about 110 (5.5%) showed an effect of 50% or more. This is one part of a sample in which strong results are shown more often than they occur.

Molecular target: Genome polyprotein (dengue virus type 2) (UniProt P29990)
[1] = Thailand/16681/1984, Concentration 25.0 uM, Number of replicates 1.0

SMILES: Cc1cc(CO)c2cccc(NC(=O)c3nc(C4CCNCC4)oc3C)c2n1
- inhibition (Thailand/16681/1984, Concentration 49.95 uM, Number of replicates 2.0, Standard deviation 36.17788639576005 %): 67.7%
- inhibition (Thailand/16681/1984, Concentration 99.9 uM, Number of replicates 2.0, Standard deviation 0.36888000776056334 %): 98.7%

SMILES: Cc1cc(CO)c2cccc(Cc3cccc(NC(=O)c4nc(C5CCNCC5)oc4C)c3)c2n1
- inhibition (Thailand/16681/1984, Concentration 49.95 uM, Number of replicates 2.0, Standard deviation 2.427412589513284 %): -2.68%
- inhibition (Thailand/16681/1984, Concentration 99.9 uM, Number of replicates 2.0, Standard deviation 2.040383474434353 %): -3.1%

SMILES: Cc1nccc(Cn2cc(C3CCNCC3)c(C)n2)n1
- inhibition (Thailand/16681/1984, Concentration 49.5 uM, Number of replicates 2.0, Standard deviation 0.12424043789356491 %): -1.07%
- inhibition (Thailand/16681/1984, Concentration 99.01 uM, Number of replicates 2.0, Standard deviation 0.32682664095966646 %): -0.665%
- inhibition (Thailand/16681/1984, Concentration 198.0 uM, Number of replicates 2.0, Standard deviation 1.945197851645592 %): 1.76%

SMILES: CN(Cc1nc2ccccc2n1C)C(=O)C1CCN(c2ccc(C=O)cc2)CC1
- inhibition [1]: 14.9%

SMILES: Cc1cc(NS(=O)(=O)c2ccc(Oc3ccccc3Cl)cc2)c(C(=O)NCC(F)(F)F)cc1F
- inhibition (Thailand/16681/1984, Concentration 49.5 uM, Number of replicates 2.0, Standard deviation 0.004288863304468577 %): 80.7%
- inhibition (Thailand/16681/1984, Concentration 99.01 uM, Number of replicates 2.0, Standard deviation 0.05387243894141284 %): 85%
- inhibition (Thailand/16681/1984, Concentration 198.0 uM, Number of replicates 2.0, Standard deviation 0.06674981844803736 %): 82.2%

SMILES: CNC(=O)c1cc(Cl)cc(OC)c1NS(=O)(=O)c1ccc(Oc2ccccc2Cl)cc1
- inhibition (Thailand/16681/1984, Concentration 49.5 uM, Number of replicates 2.0, Standard deviation 0.8103097460864452 %): 1.45%
- inhibition (Thailand/16681/1984, Concentration 99.01 uM, Number of replicates 2.0, Standard deviation 1.6946405270728757 %): 1.53%
- inhibition (Thailand/16681/1984, Concentration 198.0 uM, Number of replicates 2.0, Standard deviation 1.1024722794831296 %): -0.559%

SMILES: CNC(=O)c1cc(Cl)c(F)cc1NS(=O)(=O)c1ccc(Oc2ccccc2Cl)cc1
- inhibition (Thailand/16681/1984, Concentration 49.5 uM, Number of replicates 2.0, Standard deviation 0.030615470758313425 %): 98.6%
- inhibition (Thailand/16681/1984, Concentration 99.01 uM, Number of replicates 2.0, Standard deviation 0.03013533386007732 %): 99.7%
- inhibition (Thailand/16681/1984, Concentration 198.0 uM, Number of replicates 2.0, Standard deviation 0.00477978979592347 %): 98.7%

SMILES: CNC(=O)c1cc(Cl)c(OC)cc1NS(=O)(=O)c1ccc(Oc2ccccc2Cl)cc1
- inhibition (Thailand/16681/1984, Concentration 49.5 uM, Number of replicates 2.0, Standard deviation 1.7443589304782063 %): 79.2%
- inhibition (Thailand/16681/1984, Concentration 99.01 uM, Number of replicates 2.0, Standard deviation 0.14348540542006383 %): 98.5%
- inhibition (Thailand/16681/1984, Concentration 198.0 uM, Number of replicates 2.0, Standard deviation 0.05118043543332502 %): 99.3%

SMILES: CNC(=O)c1cn(S(=O)(=O)c2ccc(Oc3ccccc3Cl)cc2)c2ccc(Cl)cc12
- inhibition (Thailand/16681/1984, Concentration 49.5 uM, Number of replicates 2.0, Standard deviation 1.1380993582408887 %): 0.625%
- inhibition (Thailand/16681/1984, Concentration 99.01 uM, Number of replicates 2.0, Standard deviation 1.0406365412270837 %): 4.48%
- inhibition (Thailand/16681/1984, Concentration 198.0 uM, Number of replicates 2.0, Standard deviation 0.5161930213749926 %): 12.8%

SMILES: CNC(=O)c1nccnc1NS(=O)(=O)c1ccc(Oc2ccccc2Cl)cc1
- inhibition (Thailand/16681/1984, Concentration 49.5 uM, Number of replicates 2.0, Standard deviation 1.5095148361141704 %): 0.146%
- inhibition (Thailand/16681/1984, Concentration 99.01 uM, Number of replicates 2.0, Standard deviation 1.499470483470751 %): 2.7%
- inhibition (Thailand/16681/1984, Concentration 198.0 uM, Number of replicates 2.0, Standard deviation 0.45486328764545614 %): 7.74%

SMILES: CNC(=O)c1ccncc1NS(=O)(=O)c1ccc(Oc2ccccc2Cl)cc1
- inhibition (Thailand/16681/1984, Concentration 49.5 uM, Number of replicates 2.0, Standard deviation 3.023334340601001 %): -2.48%
- inhibition (Thailand/16681/1984, Concentration 99.01 uM, Number of replicates 2.0, Standard deviation 3.20078374174672 %): -0.672%
- inhibition (Thailand/16681/1984, Concentration 198.0 uM, Number of replicates 2.0, Standard deviation 2.339843576600017 %): 2.95%

SMILES: CN1CCN(c2ccc(CCNc3ccccc3F)cc2)CC1
- inhibition (Thailand/16681/1984, Concentration 49.5 uM, Number of replicates 2.0, Standard deviation 1.1725472419342977 %): -4.52%
- inhibition (Thailand/16681/1984, Concentration 99.01 uM, Number of replicates 2.0, Standard deviation 1.0151129155310683 %): -3.89%
- inhibition (Thailand/16681/1984, Concentration 198.0 uM, Number of replicates 2.0, Standard deviation 0.9851713728804441 %): -1.99%

SMILES: CNS(=O)(=O)c1ccc(CNCc2ccc(N3CCN(C)CC3)cc2)cc1
- inhibition (Thailand/16681/1984, Concentration 49.5 uM, Number of replicates 2.0, Standard deviation 0.2679515396874046 %): -1.41%
- inhibition (Thailand/16681/1984, Concentration 99.01 uM, Number of replicates 2.0, Standard deviation 0.0046358372348345115 %): -0.423%
- inhibition (Thailand/16681/1984, Concentration 198.0 uM, Number of replicates 2.0, Standard deviation 1.744466130987394 %): 0.949%

SMILES: CC(C)(C)OC(=O)N1CCOC[C@H]1CNCc1nnc2ccccn12
- inhibition (Thailand/16681/1984, Concentration 49.5 uM, Number of replicates 2.0, Standard deviation 3.6636813935617547 %): -2.66%
- inhibition (Thailand/16681/1984, Concentration 99.01 uM, Number of replicates 2.0, Standard deviation 2.060655687099608 %): -2.48%
- inhibition (Thailand/16681/1984, Concentration 198.0 uM, Number of replicates 2.0, Standard deviation 3.020799081222525 %): -1.72%

SMILES: CC(C)Cn1cccc(C(=O)Nc2ccncc2)c1=O
- inhibition (Thailand/16681/1984, Concentration 49.5 uM, Number of replicates 2.0, Standard deviation 1.6949837288603 %): 4.6%
- inhibition (Thailand/16681/1984, Concentration 99.01 uM, Number of replicates 2.0, Standard deviation 0.80587134576346 %): 8.75%
- inhibition (Thailand/16681/1984, Concentration 198.0 uM, Number of replicates 2.0, Standard deviation 0.4281674737986559 %): 16%

SMILES: Cc1cc(CO)c2cccc(Cc3ccccc3NC(=O)Cc3csc(Cc4ccccc4)n3)c2n1
- inhibition (Thailand/16681/1984, Concentration 49.95 uM, Number of replicates 2.0, Standard deviation 1.2441700790071646 %): -0.54%
- inhibition (Thailand/16681/1984, Concentration 99.9 uM, Number of replicates 2.0, Standard deviation 1.3300226430755788 %): 0.901%

SMILES: O=Cc1ccc(N2CCC(C(=O)N3CCC(O)(c4ccc(Br)cc4)CC3)CC2)cc1
- inhibition [1]: 14.6%
